Measurements as given in PMC5540273 (PLoS ONE, 2017).

Legend:
Settings in all cases: concentration: 1 μM, replicates: in singlicate; n = 1
PCTK2 = tested on: T1, PCTK2
T1 construct: gene CDK17

PCTK3 = tested on: T2, PCTK3
T2 construct: gene CDK18

PDGFRA = tested on: PDGFRA
PDGFRB = tested on: PDGFRB
PDPK1 = tested on: PDPK1
PFTAIRE2 = tested on: PFTAIRE2
PFTK1 = tested on: T3, PFTK1
T3 construct: gene CDK14

PHKG1 = tested on: PHKG1
PHKG2 = tested on: PHKG2
PIK3C2B = tested on: PIK3C2B
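Note: KINOMEscan kinase panel screen.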

| Structure (SMILES) | %Inh (PCTK2) [%] | %Inh (PCTK3) [%] | %Inh (PDGFRA) [%] | %Inh (PDGFRB) [%] | %Inh (PDPK1) [%] | %Inh (PFTAIRE2) [%] | %Inh (PFTK1) [%] | %Inh (PHKG1) [%] | %Inh (PHKG2) [%] | %Inh (PIK3C2B) [%] |
| --- | --- | --- | --- | --- | --- | --- | --- | --- | --- | --- |
| Nc1ncc(-c2cn[nH]c2)c2scc(-c3ccc4c(c3)CCN4C(=O)Cc3ccccc3)c12 [GSK2593067] | 0 | 29 | 96 | 100 | 65 | 0 | 0 | 0 | 0 | 0 |
| Fc1cc(Cl)ccc1Nc1ccnc2cc(-c3ccc(CN4CCSCC4)o3)ccc12 [GW560106] | 0 | 8 | 99.1 | 100 | 0 | 6 | 11 | 1 | 0 | 0 |
| Nc1cccc(-c2ccc3c(N)n[nH]c3c2)c1 [GSK2193613] | 19 | 4 | 9 | 29 | 0 | 13 | 30 | 0 | 11 | 0 |
| Cc1nn2c(=O)cc(N3CCO[C@H](C)C3)nc2n1Cc1cccc(Cl)c1Cl [GSK2373693] | 0 | 8 | 1 | 65 | 0 | 9 | 5 | 0 | 0 | 99.4 |
| CC(C)(C)c1ccc(C(=O)Nc2cn3cc(-n4ccnc4)ccc3n2)cc1 | 14 | 0 | 61 | 96.9 | 1 | 8 | 10 | 40 | 13 | 0 |
| O=C(Nc1c(F)cccc1F)c1cc(C(=O)c2ccccc2F)c[nH]1 [GSK1326180] | 0 | 0 | 0 | 14 | 0 | 10 | 20 | 0 | 0 | 0 |
| O=C(Nc1n[nH]c2nc(-c3cccc(O)c3)ccc12)C1CC1 [SB-711805] | 35 | 0 | 52 | 50 | 5 | 21 | 4 | 0 | 0 | 4 |
| Cc1cc(-c2c(-c3ccc(F)cc3)ncn2CCCN2CCOCC2)nc(N)n1 [SB-222517] | 0 | 0 | 0 | 16 | 0 | 0 | 0 | 12 | 0 | 28 |
| COc1cccc(CC(=O)N2CCc3cc(-c4cn(C)c5ncnc(N)c45)ccc32)c1 [GSK2608899] | 0 | 4 | 88 | 99.2 | 20 | 12 | 0 | 0 | 0 | 83 |
